Measurements: ChEMBL document CHEMBL4513216, “Probing the Open Global Health Chemical Diversity Library for Multistage-Active Starting Points for Next-Generation Antimalarials” (ACS Infect Dis, 2020)
The whole screen tested about 68,000 compounds, of which about 2,700 (4%) showed an effect of 50% or more. This excerpt belongs to a sample that is enriched for strong results.

Tested on: Plasmodium berghei
Experiment: Screen against P. berghei liver stage (PbLuc), transformed with Luciferase, at 2uM
Format: functional, HepG2
Conditions: tested at 2 uM

| Compound | INHIBITION |
| --- | --- |
| CC(Cn1cccn1)NC(=O)NCCc1cccnc1 (stereo not drawn) | 10.53% |
| CC1N(C)C(=O)COC12CCN(Cc1ccsc1)CC2 (stereo not drawn) | -30.38% |
| c1ccc(-n2nnnc2NCc2ccc3c(c2)OCO3)cc1 | -26.04% |
| COc1c(CNC2CCc3cc(F)ccc32)c(C(C)C)nn1C (stereo not drawn) | -52.77% |
| Cc1nnc([C@@]23CCO[C@@H]2CCN(S(=O)(=O)c2cccnc2)C3)o1 | 38.17% |
| Cc1ccc(S(=O)(=O)NCCNC(=O)c2cncnc2C)cc1 | 55.25% |
| CN(Cc1ccc(Cl)cc1)S(=O)(=O)N(C)Cc1cnn(C)c1 | -2.86% |
| c1ccc(-c2cccc(N3CCC(NCCc4cscn4)CC3)c2)cc1 | -8.16% |
| N#Cc1c(N2CCCN(C3CCOCC3)CC2)nc2ccccn12 | 14.2% |
| CCc1nc(CN2CCCN(C(=O)CCc3ccco3)CC2)cs1 | 44.12% |
| CC(C)C(=O)N1CCC2(CC1)NC(=O)[C@H]1CN(Cc3cccnc3)C[C@H]12 | 37.54% |
| Cc1ccc(-c2ncc(C(=O)N3CCCC(CCN)C3)c(O)n2)cc1 (stereo not drawn) | 41.07% |
| Cn1ccnc1CCNS(=O)(=O)c1ccc(Br)cc1 | -16.21% |
| O=C(NCCc1ccccc1)N1C[C@@H]2C[C@H](C(=O)N3CCCC3)[C@H](C1)O2 | -0.89% |
| CCN1CCN(C2CCN(Cc3noc(C4CC4)n3)CC2)C1=O | 24.65% |
| CCC(C(=O)NCC1=CCCN(C)C1)c1ccccc1 (stereo not drawn) | -52.88% |
| CCC1CN(Cc2cccc(C(=O)N(C)C)c2)CCN1CCOC (stereo not drawn) | 2.77% |
| COCc1cccc(C(=O)N2CCCN(C(=O)OCC(C)C)CC2)c1 | 29.19% |
| Cc1ccc(CN2CC[C@H]3CO[C@H](CN4CCCC4)[C@H]3C2)o1 | 50.85% |
| COc1ccc(CCC(=O)NCCN2CCC(c3cccs3)CC2)cc1 | 11.78% |
| CC(=O)NC(Cc1c[nH]c2cc(F)ccc12)C(=O)Nc1cnn(C)c1 (stereo not drawn) | 11.32% |
| CC(C)C(=O)N1CCC12CCCN(C(=O)c1ccccc1)C2 (stereo not drawn) | -1.55% |

| Compound | INHIBITION |
| --- | --- |
| Cc1nnc(C(C)NCC2(c3c(F)cccc3F)CCCC2)o1 (stereo not drawn) | 50.9% |
| Cn1nccc1-c1nc2c(cc1C(=O)O)CCN(CC1CC1)CC2 | 52.66% |
| Cc1nc(CN2C[C@@H]3CN(C(=O)C4(C#N)CC4)C[C@@H]3C2=O)cs1 | 25.5% |
| CCC1c2ccsc2CCN1C(=O)NCc1ccccn1 (stereo not drawn) | -77.99% |
| Cc1cccnc1CN1CC[C@@](C)(O)[C@H](Oc2ccccc2)C1 | 37.4% |
| CCCN1CCN(Cc2cccc(OCC(N)=O)c2)[C@H]2CS(=O)(=O)C[C@H]21 | 64.52% |
| CS(=O)(=O)CCN(CCCO)C1CCc2ccccc21 (stereo not drawn) | 14.3% |
| O=C(c1ccn(-c2cccc(F)c2)n1)N1CCN(CCO)CC1 | 19.12% |
| NC(=O)N1CCC2(CCN(C(=O)c3cccnc3)CC2)C1 | -14.06% |
| CN(CC(F)(F)F)C(=O)CN1CCC(c2cc3ccccc3[nH]2)CC1 | -17.18% |
| CCc1ccc(CCC(=O)N2CCOCC2c2ncon2)cc1 (stereo not drawn) | -45.23% |
| CNc1ncc(CN(C)C(=O)c2cccc(CC3CCNCC3)c2)cn1 | 52.98% |
| Cc1cccc(C(=O)NC2CCN(c3cnn(C)c3)C2=O)n1 (stereo not drawn) | 1.22% |
| CCOCC1CCN(C(=O)C(c2cccc(F)c2)N(C)C)CC1 (stereo not drawn) | -15.23% |
| Cc1nc(C)c(CC(=O)NCc2cccnc2OC2CCCC2)c(=O)[nH]1 | -10.1% |
| Cn1ncc2c1CN(Cc1cccnc1)CC2COCC1CC1 (stereo not drawn) | -12.27% |
| CC(=O)Nc1nc(C(=O)N2CCCC(n3nc(C)nc3C)C2)cs1 (stereo not drawn) | 9.17% |
| COCCC(=O)N[C@H]1CC[C@H](Nc2nccc(-c3ccncc3)n2)C1 | 24.51% |
| COc1cc(C)c(NC(=O)CCn2cccc2)cc1OC | 30.42% |
| CNc1nc(C2CCCN(C(=O)C(C)(C)OC)C2)nc2c1CN(C)CC2 (stereo not drawn) | -11.02% |
| CCCS(=O)(=O)N1C[C@@H](c2nc(C)no2)C[C@H]2OCC[C@H]21 | -27.12% |
| Cn1nnc2cc(C(=O)NS(=O)(=O)c3ccc(F)cc3)ccc21 | 28.72% |

| Compound | INHIBITION |
| --- | --- |
| Cc1noc(Cl)c1CCC(=O)N1CCN(Cc2ccncc2)CC1 | 62.13% |
| CCN(CC)C(=O)c1ccc(CNc2ncc(C#N)cc2Cl)cc1 | 27.52% |
| O=C(NCCN1CCCC(CO)C1)c1ccc2sccc2c1 (stereo not drawn) | 13.99% |
| CC(C)C(=O)N1CCCC1C(=O)Nc1cc(C(F)(F)F)ccc1F (stereo not drawn) | 13.92% |
| c1csc(CN2CCCN(c3ccc(Cn4ccnc4)cn3)CC2)c1 | 17.61% |
| O=C1C[C@H]2[C@@H](CCN2C(=O)c2cscn2)N1Cc1cccnc1 | -12.98% |
| Cc1ccc(CN2CCC3(CCC3NS(=O)(=O)c3ccccc3)CC2)o1 (stereo not drawn) | 11.18% |
| COc1ccc(C2CCCCCN2Cc2nnc(C)o2)cc1 (stereo not drawn) | 52.83% |
| CC(=O)N1CCC(C(=O)NCCN2CCCCC2)CC1 | 18.97% |
| COc1ccc(CN2C[C@@H]3CN(Cc4cccnc4)CCO[C@@H]3C2)cc1 | 39.57% |
| CC(C)OCCNC(=O)C1CCC(=O)N(C2CCCC2)C1 (stereo not drawn) | 28.95% |
| CN(Cc1nnc(C2CC2)n1C)C1CCN(CCc2ccccc2)C1 (stereo not drawn) | -11.31% |
| CC(C)=CCCC(C)CN1CCC(n2cc(CO)nn2)CC1 (stereo not drawn) | 55.66% |
| CC(=O)c1cc(C(=O)NC2(c3ccccc3)CCC2)n(C)c1 | 10.43% |
| O=C(O)c1cc(C2CC2)nc2c(Cl)cnn12 | 0.89% |
| Cc1nn(C)c(C)c1NC(=O)CN1CCCC1c1c(C)nn(C)c1C (stereo not drawn) | 23.42% |
| O=C(NCc1ccco1)N1CCC(n2ccc(C(F)(F)F)n2)CC1 | -43.09% |
| CCOC(C)c1noc(CN(C)C(=O)C2C(C)(C)C2(C)C)n1 (stereo not drawn) | 20.14% |
| Cc1noc(CCCC(=O)Nc2cc(C(F)(F)F)c[nH]c2=O)n1 | -30.49% |
| O=C(C1CC1)N1CCN(C(=O)CSc2ccccn2)[C@H]2CS(=O)(=O)C[C@H]21 | -32.88% |
| CC(CNC(=O)c1c[nH]nn1)Oc1ccc(Cl)cc1 (stereo not drawn) | -4.64% |
| O=C(C1CC1)N1CCN2C[C@H](c3ccccc3)[C@@H](CO)[C@H]2C1 | 7.41% |

| Compound | INHIBITION |
| --- | --- |
| CC(C)(O)CSCCNC(=O)c1ccc(F)cc1Cl | 58.69% |
| Cc1ccccc1-c1cncc(C2CCN(Cc3cnn(C)c3)CC2)n1 | 18.22% |
| CC(=O)N1CCC(C(=O)N(CC(F)F)c2cccc(Cl)c2)CC1 | 23.06% |
| Cc1cc(-c2cnn(CCNC(=O)c3cc[nH]n3)c2C2CC2)on1 | -2.47% |
| CCCOc1cc(C)ccc1NC(=O)N(C)C | -59.32% |
| O=C(NC1CCC1)C1=NOC2(CCN(Cc3ccc(F)cc3)C2)C1 (stereo not drawn) | 34.13% |
| CN(CCCNC(=O)c1ccccc1F)CC(F)(F)F | 66.74% |
| O=C1CO[C@H]2CN(S(=O)(=O)c3ccccc3)C[C@H]2N1c1ccccc1 | 53.27% |
| Cc1ccc(CS(=O)(=O)CC(=O)NCc2ccccc2F)cc1 | 26.74% |
| Cn1c(=O)c2c(n3ncnc13)NC(=O)CC2c1cccc(F)c1 (stereo not drawn) | 5.31% |
| O=S(=O)(c1cccs1)N1CC[C@H]2[C@H]1CCN2c1ncccn1 | 56.76% |
| COc1ccc(CN2CCc3ncnc(OC(C)C)c3CC2)cc1 | 10.69% |
| CC(C)(C)C(=O)N1CCC(n2nc(-c3ccco3)ccc2=O)CC1 | 17.8% |
| c1ccc(CN2CCCC(c3nccnc3-n3ccnc3)C2)cc1 (stereo not drawn) | 22.66% |
| COCCNC(=O)C1(c2ccccc2C)CCOCC1 | -88.54% |
| CSC1(CNC(=O)N(C)Cc2sccc2C)CCOCC1 | 57.16% |
| CCC(CC)N(Cc1ccc2c(c1)OCO2)C(=O)c1ccc(=O)n(C)c1 | -55.13% |
| O=C(Nc1cc(CSCCO)ccn1)c1ccc(Cl)o1 | -32.88% |
| CN(C)CCN1C[C@@H]2OCCN(Cc3cnn(C)c3)[C@@H]2C1 | 33.4% |
| CC(C)N(C)Cc1cc(=O)n2c(n1)CN(C(=O)c1ccnnc1)CCC2 | 25.92% |
| O=C(Cc1ccsc1)N1CCN(CCOc2ccccc2)CC1 | 6.17% |
| Cc1ccc(NC(=O)N2CC(C(=O)NC(C)C)C3(CCOCC3)C2)cc1 (stereo not drawn) | 33.65% |

| Compound | INHIBITION |
| --- | --- |
| COc1ccccc1-n1nc(CC(C)C)nc1Cc1nnc(N)s1 | -28.44% |
| NC(=O)CN1C(=O)CO[C@H]2CN(Cc3ccc(Cl)cc3)C[C@H]21 | 58.4% |
| Cc1ccc(C(=O)N2C[C@@H](NS(C)(=O)=O)[C@H](C(C)C)C2)cc1O | 51.72% |
| CS(=O)(=O)NCCN1CCSCC1c1ccc(Cl)cc1 (stereo not drawn) | 36.28% |
| Cc1nc(CCNC(=O)NCc2cccc(N(C)C)n2)cs1 | 53.45% |
| O=C(NCc1cccc(F)c1)NCC(O)c1cccc(F)c1 (stereo not drawn) | -70.27% |
| CCCS(=O)(=O)N1CC(=O)N(Cc2cccc(OC)c2OC)CC(O)C1 (stereo not drawn) | -13.32% |
| Cc1ccc(C)n1-c1ccc(C(=O)NCCNc2ncccn2)cc1 | 1.61% |
| CN(C)Cc1nc(C(C)(C)NC(=O)C2CC(=O)N(CC3CC3)C2)no1 (stereo not drawn) | 17.39% |
| Cc1csc(C(=O)NCCN2CCC(c3cccs3)CC2)c1 | 18.23% |
| Cc1cccc(CN2C(=O)C[C@H]3[C@@H]2CCN3Cc2nccs2)n1 | 31.5% |
| Cn1cc(C(=O)Nc2ccc(CC(=O)NCC(F)(F)F)cc2)nn1 | 78.24% |
| CC(C)(CNC1CCCN(Cc2ccccc2F)C1)CN1CCOCC1 (stereo not drawn) | 18.22% |
| Cc1cnc(NC2CCc3c(ccc(=O)n3C)C2)nc1 (stereo not drawn) | 58.93% |
| Cc1nc2cc(O)nn2c(C)c1CCC(=O)NCCCC(C)C | 37.68% |
| COC(=O)c1ccc(/C=C/c2ncc(C(=O)O)s2)cc1 | -39.34% |
| COCCN1CCC2(CC1)CC(c1cccnc1)C(=O)N2C (stereo not drawn) | 11.98% |
| CSc1ccc(NCC(=O)NCC2CC2)cc1F | 55.66% |
| Cc1ccc(C(C)NCc2c(C(C)C)nn(C)c2N2CCOCC2)o1 (stereo not drawn) | -41.76% |
| Cn1cnc2c1CCN(Cc1csc(-c3ccccc3)n1)C2 | 6.3% |
